Records with an inconclusive call do not appear. Entries that show only a call come without a potency. Activity calls are given as the source filed them. Unless noted, calls follow the shape of the dose curve; as a rule, active = well fitted curve in the direction sought with a large enough effect; inconclusive = small, poorly fitted or top-dose-only effect, or another doubt; inactive = no such curve, though single readings can be large; an effect the other way counts as inactive or inconclusive. Starred links: 1 amine or outer side, 2 acyl side, 3 side chain; linkers in the order of their positions; H or OH if unused. Positions of bridges follow the written chain, without caps; N, C: chain ends. Non-standard residues stand in square brackets, D forms with d. Residues, ends and D or L forms follow the SMILES beside them. *: point of attachment. X4 = NC1=N[C@@H](O)C[C@H]([C@H](N[*:1])C(=O)[*:2])N1; ΔAla(3-NHCONH2) = NC(=O)NC=C(N)C(=O)O; β3hOrn = NCCC[C@H](N)CC(=O)*; Dap = NC[C@H](N)C(=O)O
Experiments:
[1] = qHTS profiling of the MIPE4 collection as inhibitors of Plasmodium falciparum (3D7) proliferation (AID 743344; call rule not given here); settings: P. falciparum 3D7 in erythrocytes, SYBR Green DNA fluorescence, 72 h; at 5.51 µM (top of the series) unless noted
Method in brief: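 Erythrocytes infected with P. falciparum (0.3% parasitemia, 2.5% hematocrit) incubated with compounds 72 h at 37 C, 5% CO2. Lysis with saponin/Triton buffer containing SYBR Green I, overnight at room temperature in the dark; DNA fluorescence (485/535 nm) normalised to 0.29 uM artemisinin and DMSO.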

[2] = molecular target: Guanine nucleotide-binding protein G(i) subunit alpha-1 (Homo sapiens) (UniProt P63096); assay: qHTS Assay for Inhibitors of RGS12 GoLoco Motif Activity (Green Fluorophore) (AID 879); settings: Galphai1/FITC-RGS12 GoLoco peptide, fluorescence polarization; series mostly up to 57.1 µM;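 also: negative values mean loss of peptide binding seen as reduced polarization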
Method in brief: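 Fluorescence polarization assay: 50 nM Gαi1 with 10 nM FITC-labeled RGS12 GoLoco peptide in 10 mM Tris pH 7.5, 150 mM NaCl, 0.1 mM GDP, 0.05% NP40, 10 min at room temperature with compound.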

[3] = molecular target: Muscarinic acetylcholine receptor M1 (Rattus norvegicus) (UniProt P08482); assay: qHTS Assay for Antagonists of Acetylcholine Muscarinic M1 Receptor: Measurement of IP-One Response (AID 944); settings: CHO-M1 cells, IP-One HTRF, antagonist mode; series mostly up to 46.1 µM; also: nearly all actives have a fitted effect of over 75% in size
Method in brief: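 CHO cells stably expressing rat M1, pretreated 10 min with compound, then stimulated 30 min with carbachol at EC80 (200 nM) in LiCl-containing buffer pH 7.4; IP1 accumulation read by HTRF competition (665/620 nm).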

[4] = molecular target: Pyruvate kinase (Leishmania mexicana) (UniProt Q27686); assay: qHTS Validation Assay for Inhibitors of Leishmania Mexicana Pyruvate Kinase (AID 945); settings: purified L. mexicana pyruvate kinase, enzyme activity, E451W mutant enzyme; series mostly up to 57.5 µM
Method in brief: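 Eight-point qHTS titrations in triplicate, data normalized to DMSO neutral control. Reaction: 0.2 nM LmPYK E451W mutant, 0.5 mM PEP, 0.1 mM ADP, 7 mM MgCl2, pH 7.2, one hour at room temperature; luminescent ATP detection.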

[5] = molecular target: Pyruvate kinase PKM (Homo sapiens) (UniProt P14618); assay: qHTS Assay for Activators of Human Muscle Pyruvate Kinase (AID 954; active = well fitted curve in the direction sought with a large enough effect, not every such curve was filed as active); settings: purified human muscle pyruvate kinase, luciferase-coupled luminescence, 1 h; series mostly up to 57.5 µM
Method in brief: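 Luminescence from a luciferase ATP-detection/stop reagent reported PKM2 activity. Reactions contained 0.1 nM purified human enzyme, 0.5 mM PEP, 0.1 mM ADP and 7 mM MgCl2 at pH 7.2, run 1 h at RT.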

[6] = molecular target: Alpha-galactosidase A (Homo sapiens) (UniProt P06280); assay: Counterscreen for Glucocerebrosidase Inhibitors: qHTS Assay for Human alpha-Galactosidase at pH 4.5 (AID 992); settings: purified enzyme, fluorogenic substrate; series mostly up to 76.9 µM
Method in brief: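 Enzyme at 2 nM final was combined with compound (0.7 nM to 77 uM) and 80 uM 4-methylumbelliferyl alpha-D-galactopyranoside in 50 mM citric acid, 0.005% Tween-20, pH 4.5. After 20 min at room temperature, fluorescence was read (Ex 365/Em 440 nm); AC50 came from Hill fits.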

[7] = molecular target: alpha-glucosidase (Oryza sativa, rice) (UniProt Q653V4); assay: Counterscreen for Glucocerebrosidase Inhibitors: qHTS Assay for Rice alpha-Glucosidase at pH 5.0 (AID 997); settings: rice alpha-glucosidase enzyme activity; series mostly up to 76.9 µM
Method in brief: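 Rice alpha-glucosidase (4 nM final) with 400 uM 4-methylumbelliferyl-alpha-D-glucopyranoside in citrate buffer pH 5.0, 20 min at room temperature, stopped at pH 10; fluorescence 365/440 nm, compounds 0.7 nM–77 uM, AC50 from Hill fits.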

[8] = molecular target: Cytochrome P450 2D6 (Homo sapiens) (UniProt P10635); assay: Cytochrome P450 family 2 subfamily D member 6 (CYP2D6) small molecule antagonists: luciferase biochemical (cell-free) qHTS assay (AID 1645840; active = well fitted curve in the direction sought with a large enough effect in the repeat runs; an effect the other way counts as inactive or inconclusive; also: nearly all actives have a fitted effect of over 55% in size); settings: P450-Glo CYP2D6 enzyme, luciferin luminescence, 1 h; series mostly up to 57.4 µM
Method in brief: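 P450-Glo luminescent screen: recombinant CYP2D6 enzyme–proluciferin substrate mix preincubated with compound 10 min at room temperature, then NADPH regeneration added for 1 h at room temperature. Detection reagent added for 20 min; luciferin light read as relative luminescence units.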

[9] = molecular target: Cytochrome P450 2C9 (Homo sapiens) (UniProt P11712); assay: Cytochrome P450 family 2 subfamily C member 9 (CYP2C9) small molecule antagonists: luciferase biochemical (cell-free) qHTS assay (AID 1645842; active = well fitted curve in the direction sought with a large enough effect in the repeat runs; an effect the other way counts as inactive or inconclusive; also: nearly all actives have a fitted effect of over 55% in size); settings: P450-Glo CYP2C9 enzyme assay, luciferin luminescence; series mostly up to 57.4 µM
Method in brief: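 Luminescence, after 20 min with luciferin detection reagent, reflected CYP2C9 turnover during a 1 h NADPH-driven reaction at 37C. Enzyme-substrate mix contained 0.4% bovine serum albumin and was preincubated with compound 10 min at room temperature.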

[10] = molecular target: Ferritin light chain (Equus caballus) (UniProt P02791); assay: qHTS Validation Assay for Identification of Novel General Anesthetics (AID 2323); settings: horse apoferritin, anesthetic-site fluorescent probe displacement; series mostly up to 76.9 µM
Method in brief: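 Normalized fluorescence response, scaled between free 1-AMA and 1-AMA/apoferritin complex, fitted to a four-parameter Hill equation for concentration-effect values. Binding mix: 10 uM horse-spleen apoferritin, 50% saturated 1-AMA in PBS; read 380/535 nm after 10 min.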

[11] = molecular target: RecQ-like DNA helicase BLM (Homo sapiens) (UniProt P54132); assay: qHTS Validation Assay for Inhibitors of Bloom's syndrome helicase (BLM) (AID 2364); settings: BLM helicase DNA unwinding, fluorescence, in vitro; series mostly up to 57.1 µM
Method in brief: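 Forked 20-bp duplex substrate (200 nM, TAMRA/BHQ-2) plus 2 mM ATP added after 15 min compound preincubation with 50 nM enzyme, pH 8.0, poly(dI-dC) 2.5 ug/ml. Strand separation followed by fluorescence (525/598 nm) over 2 h, normalized to enzyme-free and DMSO controls.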

[12] = Validation screen for small molecules that induce DNA re-replication in MCF 10A normal breast cells (AID 463097); settings: MCF 10A cells, DNA re-replication phenotype imaging; series mostly up to 46.1 µM; also: nearly all actives have a fitted effect of over 60% in size
Method in brief: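 Following 48 hr compound incubation (37 C, 5% CO2), MCF 10A cells receive Hoechst for 40 min at 37 C. Nuclei are then scanned (excitation 405 nm, emission 500-530 nm) for total fluorescence intensity.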

[13] = Quantitative high throughput screen for delayed death inhibitors of the malarial parasite plastid, 48 hour incubation (AID 488752); settings: Plasmodium falciparum growth; series mostly up to 28.7 µM; also: nearly all actives have a fitted effect of over 65% in size; also: potency is read from the fitted curve at half-maximal effect
Method in brief: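 Erythrocytes infected with firefly luciferase-expressing P. falciparum (2% hematocrit, 0.1% parasitemia) cultured with compound for 48 h at 37 C, 5% CO2, in RPMI 1640/0.5% Albumax. Growth inhibition read as loss of luminescence.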

[14] = Validation screen for small molecules that induce DNA re-replication in SW480 colon adenocarcinoma cells (AID 504364); settings: DNA re-replication phenotype (high-content imaging); series mostly up to 46.1 µM
Method in brief: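 SW480 cells (250/well) exposed 48 h at 37 C, 5% CO2, then Hoechst-stained 40 min. Nuclear DNA content imaged by fluorescence scanning (405 nm excitation, 500-530 nm emission); re-replication scored as increased nuclei with elevated intensity.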

[15] = NCATS anti-infectives library activity on HEK293 viability as a counter-qHTS vs the C. elegans viability qHTS (AID 1745854); settings: HEK293 viability counter-screen; series mostly up to 41.8 µM;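 also: HEK293 cells exposed to compounds for 24 hr before the viability read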
Method in brief: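 HEK293 cells (1,500/well) exposed 24 hr at 37C to 1:5 titrations, up to 41.7 uM final; counter-screen to a C. elegans viability qHTS. Viability by CellTiter-Glo luminescence after 10 min at room temperature; digitonin as control.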

[16] = molecular target: Endonuclease 4 (Escherichia coli (strain K12)) (UniProt P0A6C1); assay: Counterscreen for APE1 Inhibitors: qHTS Validation Assay for Inhibitors of Endonuclease IV (AID 1708); settings: E. coli endonuclease IV, DNA cleavage fluorescence; series mostly up to 57.1 µM
Method in brief: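 qHTS concentration-response format; LOPAC1280 tested under APE1-screen conditions. 2 nM enzyme, 15 min compound preincubation at RT, then 50 nM TAMRA/BHQ-2 abasic substrate; kinetic fluorescence read, three reads at 60 s intervals.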

[17] = qHTS for differential inhibitors of proliferation of Plasmodium falciparum line D10 (AID 1877); settings: series mostly up to 28.7 µM;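 also: potency is read from the fitted curve at half-maximal effect; parasites grown with compound for 72 h before DNA staining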
[18] = qHTS for differential inhibitors of proliferation of Plasmodium falciparum line W2 (AID 1883); settings: Potency: Plasmodium falciparum W2 proliferation inhibition; series mostly up to 28.7 µM;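 also: potency is read from the fitted curve at half-maximal effect; parasites grown with compound for 72 h before lysis and staining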
[19] = qHTS for differential inhibitors of proliferation of Plasmodium falciparum line HB3 (AID 1886); settings: Potency: Plasmodium falciparum HB3 proliferation inhibition; series mostly up to 28.7 µM;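 also: potency is read from the fitted curve at half-maximal effect; parasites grown with compound for 72 h before SYBR Green readout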
[20] = molecular target: Galactokinase (Homo sapiens) (UniProt P51570); assay: qHTS Validation Assay for Inhibitors of Human Galactokinase (GALK) (AID 493189); settings: purified human GALK enzyme activity, qHTS 7-point titration; series mostly up to 57.5 µM
Method in brief: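 Enzyme activity is inferred from ATP consumption: human GALK phosphorylates galactose (100 uM) using 35 uM ATP for 1 h at room temperature, and luciferase-based Kinase-Glo Plus reports unconsumed ATP.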

Chain of Ferritin light chain (Equus caballus) (P02791 2-175 limits assumed): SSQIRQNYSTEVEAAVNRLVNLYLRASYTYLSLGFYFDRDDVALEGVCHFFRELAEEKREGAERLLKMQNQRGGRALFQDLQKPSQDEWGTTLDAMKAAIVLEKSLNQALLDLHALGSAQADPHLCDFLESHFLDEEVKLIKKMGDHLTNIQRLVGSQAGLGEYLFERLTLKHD
Chain of Cytochrome P450 2D6 (Homo sapiens) (P10635 whole entry, looked up): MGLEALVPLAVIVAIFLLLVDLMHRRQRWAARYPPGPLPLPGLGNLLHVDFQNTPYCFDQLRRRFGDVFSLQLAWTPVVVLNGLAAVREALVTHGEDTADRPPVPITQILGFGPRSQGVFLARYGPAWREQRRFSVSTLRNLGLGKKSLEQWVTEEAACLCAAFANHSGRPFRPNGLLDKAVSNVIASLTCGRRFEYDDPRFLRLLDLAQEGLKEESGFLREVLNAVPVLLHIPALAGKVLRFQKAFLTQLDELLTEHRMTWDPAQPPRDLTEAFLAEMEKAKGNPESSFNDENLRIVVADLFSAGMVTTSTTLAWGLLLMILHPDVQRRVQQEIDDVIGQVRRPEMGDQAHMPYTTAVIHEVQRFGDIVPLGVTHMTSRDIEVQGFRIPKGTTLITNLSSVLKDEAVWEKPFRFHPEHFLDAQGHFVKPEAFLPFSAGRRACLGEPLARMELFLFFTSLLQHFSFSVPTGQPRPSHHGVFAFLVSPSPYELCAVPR
Chain of Galactokinase (Homo sapiens) (P51570 whole entry, looked up): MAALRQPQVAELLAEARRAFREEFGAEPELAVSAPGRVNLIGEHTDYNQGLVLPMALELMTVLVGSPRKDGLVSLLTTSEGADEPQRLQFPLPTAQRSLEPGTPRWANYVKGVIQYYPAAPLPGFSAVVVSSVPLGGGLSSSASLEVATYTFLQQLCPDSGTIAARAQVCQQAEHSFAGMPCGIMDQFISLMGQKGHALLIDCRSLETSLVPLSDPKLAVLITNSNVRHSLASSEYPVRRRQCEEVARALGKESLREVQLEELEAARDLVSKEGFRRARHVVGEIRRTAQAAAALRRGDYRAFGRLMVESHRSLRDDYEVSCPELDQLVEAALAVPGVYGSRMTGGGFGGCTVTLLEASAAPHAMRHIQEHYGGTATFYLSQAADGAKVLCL
Chain of RecQ-like DNA helicase BLM (Homo sapiens) (P54132 whole entry, looked up): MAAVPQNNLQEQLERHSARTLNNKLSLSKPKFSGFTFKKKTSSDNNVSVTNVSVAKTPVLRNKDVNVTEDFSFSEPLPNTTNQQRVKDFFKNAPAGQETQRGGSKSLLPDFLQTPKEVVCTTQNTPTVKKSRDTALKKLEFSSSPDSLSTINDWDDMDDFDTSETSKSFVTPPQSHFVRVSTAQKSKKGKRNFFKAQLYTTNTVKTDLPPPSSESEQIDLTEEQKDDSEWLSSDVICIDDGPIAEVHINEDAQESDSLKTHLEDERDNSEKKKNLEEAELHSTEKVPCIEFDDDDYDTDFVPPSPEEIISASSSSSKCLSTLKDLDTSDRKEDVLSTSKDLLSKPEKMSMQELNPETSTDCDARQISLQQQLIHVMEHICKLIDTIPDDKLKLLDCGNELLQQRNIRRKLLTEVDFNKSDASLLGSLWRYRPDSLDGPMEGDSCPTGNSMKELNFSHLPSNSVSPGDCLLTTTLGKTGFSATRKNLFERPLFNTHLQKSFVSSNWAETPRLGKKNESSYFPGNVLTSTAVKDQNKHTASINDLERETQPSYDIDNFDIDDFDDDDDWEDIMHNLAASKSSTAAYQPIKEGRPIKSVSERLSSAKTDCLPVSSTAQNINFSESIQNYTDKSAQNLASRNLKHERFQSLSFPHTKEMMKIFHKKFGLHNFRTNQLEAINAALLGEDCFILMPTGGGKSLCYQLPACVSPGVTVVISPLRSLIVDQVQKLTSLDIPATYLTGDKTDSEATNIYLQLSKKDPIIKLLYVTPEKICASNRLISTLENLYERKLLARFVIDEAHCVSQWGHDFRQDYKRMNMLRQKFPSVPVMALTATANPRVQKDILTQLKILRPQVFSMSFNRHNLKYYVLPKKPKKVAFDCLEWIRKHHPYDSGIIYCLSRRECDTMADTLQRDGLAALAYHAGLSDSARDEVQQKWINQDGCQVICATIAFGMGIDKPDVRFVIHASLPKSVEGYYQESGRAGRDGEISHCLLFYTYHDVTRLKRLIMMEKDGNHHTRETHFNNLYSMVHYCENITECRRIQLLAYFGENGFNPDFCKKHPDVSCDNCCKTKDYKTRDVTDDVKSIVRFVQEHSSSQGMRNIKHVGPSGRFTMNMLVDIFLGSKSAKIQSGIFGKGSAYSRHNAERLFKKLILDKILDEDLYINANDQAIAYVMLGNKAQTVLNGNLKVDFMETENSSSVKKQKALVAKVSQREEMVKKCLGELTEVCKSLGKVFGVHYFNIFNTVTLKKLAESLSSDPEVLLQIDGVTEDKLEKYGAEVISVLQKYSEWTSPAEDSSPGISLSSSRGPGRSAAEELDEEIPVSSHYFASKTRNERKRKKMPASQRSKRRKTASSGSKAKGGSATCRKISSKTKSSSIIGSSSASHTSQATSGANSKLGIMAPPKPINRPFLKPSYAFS
Chain of Muscarinic acetylcholine receptor M1 (Rattus norvegicus) (P08482 whole entry, looked up): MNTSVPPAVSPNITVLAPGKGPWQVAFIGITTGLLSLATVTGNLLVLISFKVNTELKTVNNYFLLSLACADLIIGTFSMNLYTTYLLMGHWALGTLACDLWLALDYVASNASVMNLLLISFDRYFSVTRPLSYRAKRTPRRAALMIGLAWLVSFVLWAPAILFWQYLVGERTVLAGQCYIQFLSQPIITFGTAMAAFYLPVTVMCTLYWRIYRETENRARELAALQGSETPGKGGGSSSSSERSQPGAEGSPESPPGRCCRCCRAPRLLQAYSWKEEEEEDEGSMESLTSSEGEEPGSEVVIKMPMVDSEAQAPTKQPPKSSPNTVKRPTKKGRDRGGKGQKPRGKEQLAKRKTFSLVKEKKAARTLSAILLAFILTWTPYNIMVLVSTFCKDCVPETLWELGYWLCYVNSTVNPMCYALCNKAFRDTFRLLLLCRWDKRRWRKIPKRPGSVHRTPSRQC
Chain of Pyruvate kinase PKM (Homo sapiens) (P14618 whole entry, looked up): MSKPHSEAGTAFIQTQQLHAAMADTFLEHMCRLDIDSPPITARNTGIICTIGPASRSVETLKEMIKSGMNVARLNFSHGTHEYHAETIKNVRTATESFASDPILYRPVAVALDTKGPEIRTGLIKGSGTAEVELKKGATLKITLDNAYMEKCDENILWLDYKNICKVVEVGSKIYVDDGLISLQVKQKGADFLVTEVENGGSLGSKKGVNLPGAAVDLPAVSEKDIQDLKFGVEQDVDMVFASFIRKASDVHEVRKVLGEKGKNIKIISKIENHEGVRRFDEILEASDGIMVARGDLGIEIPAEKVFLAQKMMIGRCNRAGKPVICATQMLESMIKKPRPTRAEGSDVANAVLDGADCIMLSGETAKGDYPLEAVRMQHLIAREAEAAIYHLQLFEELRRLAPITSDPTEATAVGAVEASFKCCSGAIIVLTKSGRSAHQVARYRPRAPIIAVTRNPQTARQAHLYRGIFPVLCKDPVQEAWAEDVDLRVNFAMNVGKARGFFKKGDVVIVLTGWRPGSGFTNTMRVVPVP
Chain of Alpha-galactosidase A (Homo sapiens) (P06280 whole entry, looked up): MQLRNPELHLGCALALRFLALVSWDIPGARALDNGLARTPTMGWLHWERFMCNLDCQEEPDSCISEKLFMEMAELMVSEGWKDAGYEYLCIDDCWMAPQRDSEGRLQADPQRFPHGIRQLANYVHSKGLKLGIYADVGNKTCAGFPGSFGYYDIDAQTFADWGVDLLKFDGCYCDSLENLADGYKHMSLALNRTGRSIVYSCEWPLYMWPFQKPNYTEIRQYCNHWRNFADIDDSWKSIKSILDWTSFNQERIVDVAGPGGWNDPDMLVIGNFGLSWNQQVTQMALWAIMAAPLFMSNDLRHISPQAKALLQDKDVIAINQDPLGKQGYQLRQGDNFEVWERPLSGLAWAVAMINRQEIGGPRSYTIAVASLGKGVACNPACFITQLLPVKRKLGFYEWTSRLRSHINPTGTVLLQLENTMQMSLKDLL
Chain of Pyruvate kinase (Leishmania mexicana) (Q27686 2-499 E452W): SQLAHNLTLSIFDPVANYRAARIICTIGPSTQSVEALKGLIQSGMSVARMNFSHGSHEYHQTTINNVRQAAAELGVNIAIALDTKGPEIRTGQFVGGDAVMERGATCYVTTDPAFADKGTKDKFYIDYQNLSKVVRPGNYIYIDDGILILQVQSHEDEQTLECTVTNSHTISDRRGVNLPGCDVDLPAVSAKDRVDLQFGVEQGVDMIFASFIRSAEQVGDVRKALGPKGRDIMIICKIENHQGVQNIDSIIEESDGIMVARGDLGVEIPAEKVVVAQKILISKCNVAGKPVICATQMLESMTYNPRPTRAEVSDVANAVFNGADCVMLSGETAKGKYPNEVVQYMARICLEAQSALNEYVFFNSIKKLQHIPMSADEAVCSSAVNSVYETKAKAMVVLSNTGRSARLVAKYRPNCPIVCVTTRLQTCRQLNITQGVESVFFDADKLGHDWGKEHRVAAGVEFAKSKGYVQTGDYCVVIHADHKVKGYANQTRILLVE
Chain of Guanine nucleotide-binding protein G(i) subunit alpha-1 (Homo sapiens) (P63096 whole entry, looked up): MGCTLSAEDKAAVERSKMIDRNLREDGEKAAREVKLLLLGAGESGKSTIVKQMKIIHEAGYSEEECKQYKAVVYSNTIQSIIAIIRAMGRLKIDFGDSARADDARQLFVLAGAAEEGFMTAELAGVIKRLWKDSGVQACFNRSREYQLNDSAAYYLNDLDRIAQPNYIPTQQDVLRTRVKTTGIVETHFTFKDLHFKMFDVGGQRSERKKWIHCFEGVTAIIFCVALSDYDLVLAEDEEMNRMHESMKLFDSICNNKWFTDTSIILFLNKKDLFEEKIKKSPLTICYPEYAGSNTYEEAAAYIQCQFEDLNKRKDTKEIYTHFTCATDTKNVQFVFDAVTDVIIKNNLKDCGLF

NCCC[C@H](N)CC(=O)N[C@H]1CNC(=O)[C@H]([C@H]2C[C@H](O)N=C(N)N2)NC(=O)C(=CNC(N)=O)NC(=O)[C@H](CO)NC(=O)[C@H](CO)NC1=O (β3hOrn-[Dap]SS[ΔAla(3-NHCONH2)][X4]; lactam 1-C) gave a parasite growth, % of DMSO control [1] of 66.2%.

For Oc1cc2c(c(Cl)c1O)CCNC[C@H]2c1ccccc1, the Potency [2] was “inactive”, the Potency [3] was “inactive” and the outcome [4] was “inactive”. The outcome [5] was “inactive”, the outcome [6] was “inactive” and the outcome [7] was “inactive”.

For CCCCCC/C=C\CCCCCCCc1cccc(O)c1C(=O)O, the Potency [8] was “inactive”.

For COC(=O)c1c(C)cc(OC(=O)c2c(C)cc(O)c(C=O)c2O)c(C)c1O, the Potency [8] was “inactive” and the Potency [9] was “inactive”.

With NC(Cc1ccc(O)c(O)c1)C(=O)O (centres undefined) the Potency [8] was “inactive” and the Potency [9] was “inactive”.

In the case of Nc1ncnc2c1ncn2[C@@H]1O[C@H](COP(=O)(O)OP(=O)(O)OP(=O)(O)OP(=O)(O)OC[C@@H]2O[C@H](n3cnc4c(N)ncnc43)[C@@H](O)[C@@H]2O)[C@H](O)[C@H]1O, the outcome [10] is reported as “inactive”, the outcome [11] is reported as “inactive” and the outcome [12] is reported as “inactive”. For the same compound, the Potency [13] was “inactive” and the outcome [14] was “inactive”.

With COc1cc2c3cc1Oc1c(OC)c(OC)cc4c1[C@@H](Cc1ccc(O)c(c1)Oc1ccc(cc1)C[C@@H]3N(C)CC2)N(C)CC4 the outcome [15] was “inactive”.

With COc1ccc(/C=C/C(=O)O)cc1OC the outcome [15] was “inactive”.

In the case of CN1CCc2c(cc(O)c(O)c2Cl)C(c2cccc(Cl)c2)C1 (centres undefined), the outcome [16] is reported as “inactive”, the Potency [17] is reported as 10 µM (active) and the Potency [18] is reported as 5.01 µM (active). The Potency [19] was 8.91 µM (active), the outcome [11] was “inactive” and the outcome [12] was “inactive”. For the same compound, the outcome [20] was “inactive” and the outcome [14] was “inactive”.

For CCCC1O[C@@H]2C[C@H]3[C@@H]4CCC5=CC(=O)C=C[C@]5(C)C4[C@@H](O)C[C@]3(C)[C@]2(C(=O)CO)O1 (some centres undefined), the outcome [16] was “inactive”, the Potency [17] was 11.2 µM (active) and the Potency [18] was 2.51 µM (active). For the same compound, the Potency [19] was 5.01 µM (active), the outcome [10] was “inactive” and the outcome [12] was “inactive”. For the same compound, the Potency [13] was 10.4 µM (active), the outcome [20] was “inactive” and the outcome [14] was “inactive”.

With NC(=NCc1ccc(Cl)c(Cl)c1)NC(=O)c1nc(Cl)c(N)nc1N the Potency [2] was “inactive”, the Potency [3] was “inactive” and the outcome [4] was “inactive”. The outcome [5] was “inactive”, the outcome [6] was “inactive” and the outcome [7] was “inactive”. For the same compound, the Potency [17] was 0.398 µM (active), the Potency [18] was 1 µM (active) and the Potency [19] was 0.501 µM (active). The outcome [10] was “inactive”, the outcome [11] was “inactive” and the Potency [13] was 0.37 µM (active). For the same compound, the outcome [20] was “inactive”.

In the case of CC#C[C@]1(O)CC[C@H]2C3CCC4=CC(=O)CCC4=C3[C@@H](c3ccc(N(C)C)cc3)C[C@@]21C (some centres undefined), the Potency [17] is reported as 10 µM (active), the Potency [18] is reported as 5.01 µM (active) and the Potency [19] is reported as 12.6 µM (active). For the same compound, the outcome [20] was “inactive”.

In the case of C[n+]1cccc(C(=O)[O-])c1, the outcome [15] is reported as “inactive”.

From PubChem BioAssay (NCATS)
